Measured values as given in article PMC5540273 (PLoS ONE, 2017).

How the values were obtained:
Details in all cases: concentration: 1 μM, replicates: in singlicate; n = 1
[1] = tested on: ACVR2B
[2] = tested on: ACVRL1
[3] = tested on: T1, ADCK3
T1 construct: gene CABC1

[4] = tested on: ADCK4
[5] = tested on: AKT1
[6] = tested on: AKT2
[7] = tested on: AKT3
[8] = tested on: ALK
[9] = tested on: T2, AMPK-alpha1
T2 construct: gene PRKAA1

[10] = tested on: T3, AMPK-alpha2
T3 construct: gene PRKAA2

[11] = tested on: ANKK1
[12] = tested on: T4, ARK5
T4 construct: gene NUAK1

[13] = tested on: T5, ASK1
T5 construct: gene MAP3K5

[14] = tested on: T6, ASK2
T6 construct: gene MAP3K6

[15] = tested on: AURKA
[16] = tested on: AURKB
[17] = tested on: AURKC
[18] = tested on: AXL
[19] = tested on: T7, BIKE
T7 construct: gene BMP2K

[20] = tested on: BLK
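Further: KINOMEscan kinase panel screen.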

SMILES | %Inh [1] [%] | %Inh [2] [%] | %Inh [3] [%] | %Inh [4] [%] | %Inh [5] [%] | %Inh [6] [%] | %Inh [7] [%] | %Inh [8] [%] | %Inh [9] [%] | %Inh [10] [%] | %Inh [11] [%] | %Inh [12] [%] | %Inh [13] [%] | %Inh [14] [%] | %Inh [15] [%] | %Inh [16] [%] | %Inh [17] [%] | %Inh [18] [%] | %Inh [19] [%] | %Inh [20] [%]
CC(C)(C)c1ccc(C(=O)Nc2cn3cc(Cl)ccc3n2)cc1 | 9 | 0 | 5 | 0 | 5 | 0 | 0 | 3 | 0 | 16 | 0 | 0 | 86 | 0 | 0 | 64 | 17 | 0 | 0 | 0
O=C1NC(=O)C(N2CCc3ccccc32)=C1c1ccccc1Cl [SB-373598] | 33 | 13 | 17 | 16 | 0 | 19 | 25 | 4 | 17 | 22 | 18 | 10 | 7 | 13 | 0 | 10 | 3 | 0 | 18 | 7
Cc1cccc(-c2cc(Nc3ccncc3)c3ccccc3n2)n1 [GSK223675] | 0 | 0 | 0 | 11 | 0 | 0 | 0 | 26 | 0 | 8 | 6 | 8 | 11 | 9 | 9 | 0 | 1 | 0 | 9 | 11
COc1cc2nccc(Nc3ccc(NC(=O)c4ccc(C)cc4)c(O)c3)c2cc1OC.Cl [GW440132] | 0 | 0 | 10 | 41 | 0 | 1 | 0 | 6 | 0 | 0 | 0 | 0 | 0 | 0 | 7 | 50 | 57 | 0 | 7 | 95.5
Cc1c(O)cccc1Nc1ccnc2ccc(C(F)(F)F)cc12.Cl [GW466413] | 85 | 43 | 0 | 81 | 0 | 0 | 1 | 25 | 12 | 16 | 0 | 10 | 0 | 0 | 0 | 34 | 0 | 1 | 4 | 66
Cc1cc(NCC(c2ccccc2)c2ccccc2)nc(NCc2ccc(C(F)(F)F)cc2)n1 [GW497681] | 0 | 0 | 10 | 86 | 0 | 0 | 0 | 3 | 0 | 0 | 9 | 13 | 0 | 0 | 7 | 15 | 8 | 0 | 0 | 25
Cl.c1ccc(-c2n[nH]cc2-c2ccnc(-c3ccc(CN4CCOCC4)cc3)c2)nc1 [GW776245] | 9 | 0 | 34 | 0 | 17 | 0 | 0 | 0 | 0 | 14 | 0 | 0 | 1 | 0 | 0 | 6 | 8 | 0 | 20 | 9
Cn1cncc1-c1ccc2ncnc(Nc3ccc(OCc4ccccc4)cc3)c2c1 [GW320571] | 16 | 23 | 27 | 15 | 0 | 20 | 10 | 21 | 35 | 20 | 0 | 72 | 16 | 7 | 0 | 100 | 38 | 10 | 23 | 13
O=C(Nc1n[nH]c2nc(-c3nccs3)c(Br)cc12)C1CC1 [SB-742251] | 11 | 0 | 15 | 19 | 0 | 1 | 0 | 26 | 10 | 8 | 0 | 0 | 4 | 21 | 0 | 31 | 13 | 15 | 36 | 0
Cn1ccc2ncnc(Oc3ccc(Nc4nc5ccccc5[nH]4)cc3)c21 | 0 | 0 | 0 | 0 | 0 | 16 | 0 | 0 | 7 | 0 | 0 | 14 | 0 | 0 | 0 | 95.2 | 3 | 0 | 0 | 0
